Calls of active or inactive are those of the source.
Columns and labels:
Albumin (Bos taurus) = Albumin (Bos taurus) (UniProt P02769); assay: bovine serum albumin binders on microarray, profiling panel, artefact control for SMM control protein annotation, biochemical, small-molecule microarray, Alexa647 label, 635/667 nm fluorescence (AID 1118); conditions: BSA-A647 binding, fluorescence 635 nm, higher = more signal;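 further: score merges 667 nm emission intensity and signal-to-noise per printed compound spot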
[1] = small-molecule microarray binders of probe aXIP, primary screen, biochemical, NeuroSMM set, 635/667 nm fluorescence (AID 1119); conditions: higher = more signal, called active from +8 up or from −8 down;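 further: probe is the protein aXip251-270 applied at 1 µg/mL to compound-printed slides; binding of probe to printed compounds measured as 667 nm fluorescence plus signal to noise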
[2] = small-molecule binders of probe aNOTCH3, primary screen, biochemical, small-molecule microarray, 635/667 nm fluorescence (AID 1120); conditions: higher = more signal;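 further: probe is a biotin-tagged antibody raised against NOTCH3 rather than NOTCH3 protein; score merges spot fluorescence near 667 nm with spot signal to noise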
[3] = small-molecule binders of probe aNOTCH2, primary screen, biochemical, small-molecule microarray, 635/667 nm fluorescence (AID 1121); conditions: higher = more signal;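 further: score merges feature fluorescence read at 667 nm with its signal to noise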
[4] = biological target: Carbonic anhydrase 2 (Homo sapiens) (UniProt P00918); assay: CAII small-molecule binders, profiling panel, biochemical, small-molecule microarray, Alexa647-labelled CAII (AID 1122); conditions: CAII-A647 binding fluorescence, higher = more signal
[5] = COS7 lysate on small-molecule microarray, probe aHis, 635 nm (AID 1123); conditions: COS7 cell lysate, fluorescence, higher = more signal;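 further: z-score combines 667nm fluorescence intensity with signal-to-noise per printed compound spot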
[6] = compound binding in COS7 lysate, probe aLAP1, primary screen, cell lysate, small-molecule microarray (AID 1124); conditions: probe aLAP1, fluorescence, higher = more signal;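 further: lysate comes from COS7 cells expressing LAP1 and is applied at 0.3 µg/mL; score merges spot fluorescence near 667 nm with signal-to-noise over triplicate slides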
Sam68 (KHDRBS1) = assay: Sam68 small-molecule binders, primary screen, biochemical, small-molecule microarray, 635 nm fluorescence (AID 1125); conditions: small-molecule microarray binding, higher = more signal;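 further: score merges 667 nm channel intensity with signal to noise over triplicate slides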
[7] = tested on: Chordin-like protein 2 (CHRDL2); assay: CHRDL2 small-molecule binders, primary screen, biochemical, small-molecule microarray, 635 nm fluorescence (AID 1126); conditions: small-molecule microarray binding, fluorescence 635 nm; higher = more signal;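 further: printed compound slides probed with Chrdl2 protein at 4 µg/mL for 1 h at 4 C; score merges 667 nm emission intensity with signal to noise over three replicate slides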
[8] = biological target: Concanavalin-A (Canavalia ensiformis) (UniProt P02866); assay: ConA small-molecule binders, primary screen, artefact control for SMM control protein annotation, biochemical, small-molecule microarray, Alexa647 label, 635 nm (AID 1127); conditions: ConA-A647 binding fluorescence, higher = more signal;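 further: z combines 667 nm emission intensity with signal-to-noise across three replicate slides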
[9] = anti-His antibody binders, primary screen, artefact control for SMM control protein annotation, biochemical, small-molecule microarray, 635 nm fluorescence (AID 1128); conditions: anti-His Alexa647 antibody binding, higher = more signal;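 further: score merges feature fluorescence with signal-to-noise for each printed compound spot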
[10] = tested on: Human papillomavirus type 1a E7 protein (residues 1-88); assay: HPV1a E7 small-molecule binders, primary screen, biochemical, small-molecule microarray, residues 1-88, 635 nm (AID 1129); conditions: small-molecule microarray binding, fluorescence 635 nm; higher = more signal
[11] = biological target: Focal adhesion kinase 1 (Homo sapiens) (UniProt Q05397); assay: small-molecule microarray binders of FAK, primary screen, biochemical, 635/667 nm fluorescence, BSA, DTT (AID 1130); conditions: PTK2 binding, 635 nm fluorescence, higher = more signal;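 further: composite of spot emission at 667 nm and signal to noise over triplicate slides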
[12] = tested on: Fibrinogen (Alexa647-labelled); assay: fibrinogen binders on compound microarrays, profiling panel, artefact control for SMM control-protein annotation, biochemical, small-molecule microarray, 635/667 nm fluorescence (AID 1131); conditions: fibrinogen-A647 binding fluorescence, higher = more signal;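 further: z-score merges 667 nm fluorescence with per-spot signal-to-noise over triplicate slides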
[13] = biological target: Follistatin (Homo sapiens) (UniProt P19883); assay: follistatin binders on small-molecule microarrays, primary screen, biochemical, small-molecule microarray, 635/667 nm fluorescence (AID 1132); conditions: FST binding, 635 nm fluorescence, higher = more signal
[14] = biological target: Fibroblast growth factor 2 (Homo sapiens) (UniProt P09038); assay: FGF2 binders on small-molecule microarrays, primary screen, biochemical, small-molecule microarray, 635/667 nm fluorescence (AID 1133); conditions: small-molecule microarray binding, FGF2, fluorescence 635/667; higher = more signal
[15] = mitochondrial membrane potential change in A549 cells, profiling panel, cell-based, JC-1 fluorescence, basal, 24 h, 100 nL (AID 1138); conditions: higher = more signal;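 further: A549 lung adenocarcinoma cells under basal conditions with no added stimulus; test concentration not given here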
Lefty1 = Lefty1 binders on small-molecule microarrays, primary screen, biochemical, small-molecule microarray, 635/667 nm fluorescence (AID 1139); conditions: small-molecule microarray binding, fluorescence 635/667; higher = more signal
[16] = tested on: wheat germ agglutinin (Triticum aestivum), Alexa647-labelled; assay: wheat germ agglutinin binders on compound microarrays, profiling panel, artefact control for SMM control-protein annotation, biochemical, small-molecule microarray, 635/667 nm fluorescence (AID 1140); conditions: WGA-A647 binding, 635 nm fluorescence, higher = more signal;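 further: score merges 667 nm feature emission with signal to noise over triplicate slides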
[17] = biological target: Luciferin 4-monooxygenase (Photinus pyralis) (UniProt P08659); assay: firefly luciferase enzyme inhibitors, primary screen, biochemical, luminescence, purified enzyme, 2006 set (AID 1141); conditions: SteadyGlo luminescence, 30 min, higher = more signal, called active from +8 up or from −8 down;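 further: cell-free assay with purified firefly luciferase at 100 ng per well in PBS; test concentration not given here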
Chain of Luciferin 4-monooxygenase (Photinus pyralis) (P08659 whole entry, looked up): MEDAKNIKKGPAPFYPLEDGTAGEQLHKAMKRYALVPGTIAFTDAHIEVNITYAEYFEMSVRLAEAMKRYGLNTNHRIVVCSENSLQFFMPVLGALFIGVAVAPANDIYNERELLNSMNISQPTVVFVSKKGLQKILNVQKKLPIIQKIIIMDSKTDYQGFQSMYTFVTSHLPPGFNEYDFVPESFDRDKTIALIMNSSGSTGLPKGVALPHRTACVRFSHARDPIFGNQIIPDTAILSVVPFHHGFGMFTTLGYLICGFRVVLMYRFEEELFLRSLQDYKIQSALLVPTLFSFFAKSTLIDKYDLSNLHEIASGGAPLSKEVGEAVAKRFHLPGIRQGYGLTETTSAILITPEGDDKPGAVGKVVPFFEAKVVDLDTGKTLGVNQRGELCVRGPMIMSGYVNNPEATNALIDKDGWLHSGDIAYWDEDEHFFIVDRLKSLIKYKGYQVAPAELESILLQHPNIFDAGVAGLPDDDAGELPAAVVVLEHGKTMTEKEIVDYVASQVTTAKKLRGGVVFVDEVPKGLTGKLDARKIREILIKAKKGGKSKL

Chain of Focal adhesion kinase 1 (Homo sapiens) (Q05397 whole entry, looked up): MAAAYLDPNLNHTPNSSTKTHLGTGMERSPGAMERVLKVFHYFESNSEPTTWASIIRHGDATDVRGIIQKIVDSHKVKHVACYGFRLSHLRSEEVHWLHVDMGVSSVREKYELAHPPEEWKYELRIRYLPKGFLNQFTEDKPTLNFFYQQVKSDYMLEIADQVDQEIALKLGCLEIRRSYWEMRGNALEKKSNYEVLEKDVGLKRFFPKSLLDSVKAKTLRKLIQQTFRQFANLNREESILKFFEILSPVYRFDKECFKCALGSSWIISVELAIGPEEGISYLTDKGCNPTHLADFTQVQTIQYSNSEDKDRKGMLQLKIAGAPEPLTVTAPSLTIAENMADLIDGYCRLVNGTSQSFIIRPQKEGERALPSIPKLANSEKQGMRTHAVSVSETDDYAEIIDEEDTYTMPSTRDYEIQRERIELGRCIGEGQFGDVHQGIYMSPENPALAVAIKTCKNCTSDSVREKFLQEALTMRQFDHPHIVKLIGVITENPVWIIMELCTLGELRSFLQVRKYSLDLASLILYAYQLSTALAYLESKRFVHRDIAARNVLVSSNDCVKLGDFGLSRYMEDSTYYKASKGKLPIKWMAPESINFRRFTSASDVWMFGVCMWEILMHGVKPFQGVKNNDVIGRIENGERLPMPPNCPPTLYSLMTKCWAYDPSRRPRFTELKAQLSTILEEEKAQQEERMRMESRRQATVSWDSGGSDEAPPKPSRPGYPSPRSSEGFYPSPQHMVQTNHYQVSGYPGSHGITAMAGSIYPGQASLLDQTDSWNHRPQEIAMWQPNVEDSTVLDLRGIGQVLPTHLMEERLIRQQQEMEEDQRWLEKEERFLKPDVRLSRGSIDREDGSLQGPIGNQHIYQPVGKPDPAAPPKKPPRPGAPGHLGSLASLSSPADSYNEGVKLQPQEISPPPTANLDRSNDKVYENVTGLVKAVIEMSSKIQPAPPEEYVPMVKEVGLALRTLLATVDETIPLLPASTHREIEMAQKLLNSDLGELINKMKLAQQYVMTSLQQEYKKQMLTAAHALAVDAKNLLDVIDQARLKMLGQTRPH
Chain of Fibroblast growth factor 2 (Homo sapiens) (P09038 whole entry, looked up): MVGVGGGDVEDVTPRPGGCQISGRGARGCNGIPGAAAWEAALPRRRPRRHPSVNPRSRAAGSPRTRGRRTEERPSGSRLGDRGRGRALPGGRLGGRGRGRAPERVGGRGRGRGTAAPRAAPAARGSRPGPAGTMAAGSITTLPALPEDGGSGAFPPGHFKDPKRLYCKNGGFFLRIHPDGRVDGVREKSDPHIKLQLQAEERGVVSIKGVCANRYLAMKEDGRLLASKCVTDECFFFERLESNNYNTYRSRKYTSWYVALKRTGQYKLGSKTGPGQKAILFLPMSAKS
Chain of Albumin (Bos taurus) (P02769 whole entry, looked up): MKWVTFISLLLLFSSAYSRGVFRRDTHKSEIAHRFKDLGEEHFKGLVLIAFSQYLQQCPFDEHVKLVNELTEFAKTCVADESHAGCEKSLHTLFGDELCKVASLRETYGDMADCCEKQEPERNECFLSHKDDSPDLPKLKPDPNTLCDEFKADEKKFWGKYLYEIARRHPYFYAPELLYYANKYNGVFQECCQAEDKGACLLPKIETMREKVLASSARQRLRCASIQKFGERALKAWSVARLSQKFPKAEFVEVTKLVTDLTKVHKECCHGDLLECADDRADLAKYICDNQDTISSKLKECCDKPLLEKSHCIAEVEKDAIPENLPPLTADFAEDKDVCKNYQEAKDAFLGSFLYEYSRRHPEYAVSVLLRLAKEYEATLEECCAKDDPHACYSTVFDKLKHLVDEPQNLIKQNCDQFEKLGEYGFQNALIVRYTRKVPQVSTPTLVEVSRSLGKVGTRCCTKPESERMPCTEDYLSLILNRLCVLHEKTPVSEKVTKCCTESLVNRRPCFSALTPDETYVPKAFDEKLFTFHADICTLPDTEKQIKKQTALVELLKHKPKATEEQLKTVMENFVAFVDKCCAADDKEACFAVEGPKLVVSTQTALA
Chain of Follistatin (Homo sapiens) (P19883 whole entry, looked up): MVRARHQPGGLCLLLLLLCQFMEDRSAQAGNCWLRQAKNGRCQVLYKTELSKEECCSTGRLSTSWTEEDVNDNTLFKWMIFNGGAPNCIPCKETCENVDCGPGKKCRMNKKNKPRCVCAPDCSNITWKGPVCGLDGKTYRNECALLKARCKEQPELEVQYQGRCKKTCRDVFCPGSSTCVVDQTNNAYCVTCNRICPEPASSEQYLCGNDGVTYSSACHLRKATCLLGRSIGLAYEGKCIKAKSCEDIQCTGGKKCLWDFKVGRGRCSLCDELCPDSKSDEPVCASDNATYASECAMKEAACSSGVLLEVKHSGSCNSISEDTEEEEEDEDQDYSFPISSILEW
Chain of Concanavalin-A (Canavalia ensiformis) (P02866 whole entry, looked up): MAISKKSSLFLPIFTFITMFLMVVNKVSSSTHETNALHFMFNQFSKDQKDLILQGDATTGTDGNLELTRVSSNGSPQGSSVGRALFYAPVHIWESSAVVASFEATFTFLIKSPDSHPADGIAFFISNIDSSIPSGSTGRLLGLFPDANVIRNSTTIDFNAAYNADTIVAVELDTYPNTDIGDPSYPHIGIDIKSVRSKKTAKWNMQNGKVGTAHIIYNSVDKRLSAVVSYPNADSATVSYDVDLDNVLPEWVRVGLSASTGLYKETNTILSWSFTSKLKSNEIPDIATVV

Compound	composite z-score (Albumin (Bos taurus))	composite Z-score [1]	composite z-score [2]	composite z-score [3]	composite z-score [4]	composite z-score [5]	composite z-score [6]	composite z-score (Sam68 (KHDRBS1))	composite z-score [7]	composite z-score [8]	composite z-score [9]	composite z-score [10]	composite z-score [11]	composite z-score [12]	composite z-score [13]	composite z-score [14]	z-score [15]	composite z-score (Lefty1)	composite z-score [16]	z-score [17]
OCCCC1=CC(c2cccs2)N(Cc2cccc(OC(F)(F)F)c2)CC1 (stereo not given)	0.659	-0.0774 (inactive)	-0.147	0.072	0.389	0.0426	0.144	-0.184	-0.258	-0.659	0.357	-0.138	0.316	-1.42	-0.17	-0.546	0.593	0.226	0.771	-0.605 (inactive)
O=C1O[C@H](c2ccccc2)[C@H](c2ccccc2)N2[C@H]1[C@@H](C(=O)N1CCN(c3ncccn3)CC1)[C@]1(C(=O)Nc3ccc(C#CCCO)cc31)[C@H]2c1ccc(OCCO)cc1	0.612	1.38 (inactive)	0.255	-0.0633	0.296	1.96	0.924	1.3	0.944	1.11	2.06	1.2	0.372	0.934	1.36	0.597	-0.756	1.57	0.772	-0.713 (inactive)
CC1CC/C=C\[C@H]2OC34C=CCN(Cc5ccccc5)C(=O)[C@H]3N(CCO)C(=O)[C@@H]4C2C(=O)O1 (stereo not given in full)	-0.897	0.461 (inactive)	-0.0984	-0.154	0.873	0.368	1.29	0.386	-0.793	-0.315	0.364	0.324	-0.106	-0.785	-0.418	-0.43	-0.322	-0.592	-0.162	-0.573 (inactive)
CC(C)CCC[C@@H](C)[C@H]1CC[C@@]2(C)C3=C(CC[C@]12C)[C@@]1(C)CC[C@H](OC(=O)C(C)(C)C)C(C)(C)C1CC3 (stereo not given in full)	-0.0648	-0.598 (inactive)	-0.0396	-0.191	-0.0485	1.25	-0.0838	0.657	0.547	0.632	0.43	0.586	0.0226	0.551	0.828	0.232	0.4	0.543	0.0969	0.159 (inactive)
COc1ccccc1CN1C(=O)c2ccccc2[C@@]2(Cc3ccccc3N(C3CC3)C2=O)[C@@H]1c1ccc(CO)cc1	0.0999	0.794 (inactive)	-0.15	-0.112	0.669	0.165	-0.978	-0.557	-0.39	0.107	0.131	-1.12	-0.175	-0.248	0.253	-1.17	0.111	-0.154	-0.0487	-0.379 (inactive)
C=CCC(OC(C)=O)[C@@H]1[C@@H](N(Cc2cc3ccccc3o2)C(=O)Cc2ccc(OC)cc2)c2cc(OCCCO)ccc2N1C(=O)c1ccc(-c2ccccc2)cc1 (stereo not given in full)	0.0023	-0.287 (inactive)	0.111	0.0098	-0.137	-0.338	-0.0843	-0.494	0.224	-1.15	-0.316	-0.313	0.107	-0.203	0.352	0.133	0.94	-0.492	-0.272	-0.52 (inactive)
CN(C)CCCCNC(=O)[C@H]1C[C@H]2C(=O)N[C@@H](CCCC[N+](C)(C)C)C(=O)N2[C@H]1c1cccc(OCCO)c1	-0.355	2.15 (inactive)	-0.0774	-0.112	0.798	0.726	0.448	1.15	1.23	1	1.06	0.809	0.373	0.54	1.35	1.67	-0.312	1.35	0.115	0.53 (inactive)
COc1ccccc1CN1C(=O)c2ccccc2[C@](Cc2ccccc2I)(C(=O)NCCN2CCOCC2)[C@@H]1c1ccc(CO)cc1	0.655	-0.0337 (inactive)	0.0629	-0.0288	0.646	1.71	1.01	1.29	0.617	1.1	0.74	1.18	0.467	0.913	1.41	1.39	2.51	0.988	0.718	-1.06 (inactive)
CCCN1C(=O)[C@@H]2Cc3c([nH]c4ccccc34)[C@@H](c3cccc(O)c3)N2C1=O	-0.17	-0.12 (inactive)	-0.0967	-0.0859	-0.112	0.207	1.36	0.65	0.426	0.46	-0.147	0.483	0.131	0.321	0.374	0.428	0.233	0.287	-0.0455	0.718 (inactive)
COCC1=C([C@H](O)CCc2ccccc2)[C@H](CO)[C@@H]2C(=O)N(C)C(=O)[C@@H]2C1	0.218	-0.222 (inactive)	0.0893	-0.0502	0.426	-0.0175	0.0165	0.322	0.758	-0.0605	-0.0971	-0.204	0.0647	-0.114	0.191	0.584	0.982	0.388	-0.368	-1.08 (inactive)
C=C[C@@H](O)[C@H]1CC(c2ccccc2)=NO1	-0.596	0.303 (inactive)	-0.1	-0.084	-0.0997	-0.322	-0.156	-0.542	0.647	0.334	0.103	-0.565	-0.0062	-0.0611	-0.16	-0.121	1.12	-0.0793	-0.288	-1.53 (inactive)
